# IDE exosite inh: insulin-degrading enzyme (human) exo-site inhibition | 17,000 tested, 6.3% active | z-score at 20 µM | AID 1259349 | P14735 | purified IDE, FL-6b probe fluorescence polarization; active compounds read low;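 active = z-score of -3 or lower, meaning strong loss of probe binding signal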;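 note: His-tagged human IDE residues 42-1019 made in E. coli with 30 nM FL-6b probe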
# Target sequence (P14735 42-1019 limits assumed): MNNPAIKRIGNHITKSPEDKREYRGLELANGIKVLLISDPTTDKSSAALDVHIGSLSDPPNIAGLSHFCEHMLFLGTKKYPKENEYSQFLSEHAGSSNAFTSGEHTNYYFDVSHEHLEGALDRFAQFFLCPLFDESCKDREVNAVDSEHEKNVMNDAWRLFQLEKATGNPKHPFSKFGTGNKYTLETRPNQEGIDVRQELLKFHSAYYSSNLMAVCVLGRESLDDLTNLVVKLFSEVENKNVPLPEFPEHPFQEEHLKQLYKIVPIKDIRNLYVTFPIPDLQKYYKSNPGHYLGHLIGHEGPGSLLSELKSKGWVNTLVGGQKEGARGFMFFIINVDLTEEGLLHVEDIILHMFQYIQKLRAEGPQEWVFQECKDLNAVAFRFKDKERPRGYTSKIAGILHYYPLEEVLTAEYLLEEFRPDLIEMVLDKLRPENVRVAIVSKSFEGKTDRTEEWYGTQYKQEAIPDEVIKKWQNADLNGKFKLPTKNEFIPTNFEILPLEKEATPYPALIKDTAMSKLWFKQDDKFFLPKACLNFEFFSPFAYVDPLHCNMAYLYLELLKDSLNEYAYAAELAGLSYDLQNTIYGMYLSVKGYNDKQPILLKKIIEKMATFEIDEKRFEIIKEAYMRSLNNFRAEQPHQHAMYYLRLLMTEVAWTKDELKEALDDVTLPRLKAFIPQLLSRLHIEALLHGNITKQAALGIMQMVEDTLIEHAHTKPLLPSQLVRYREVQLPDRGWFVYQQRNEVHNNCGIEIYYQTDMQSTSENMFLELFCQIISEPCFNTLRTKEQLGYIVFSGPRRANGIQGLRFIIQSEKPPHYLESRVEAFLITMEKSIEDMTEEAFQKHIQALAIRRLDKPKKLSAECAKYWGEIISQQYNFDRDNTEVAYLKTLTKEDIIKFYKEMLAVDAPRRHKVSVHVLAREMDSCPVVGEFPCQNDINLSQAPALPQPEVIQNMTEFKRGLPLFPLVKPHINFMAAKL
# * marks the source's active call; other numbers are inactive results; ! = a repeat was not active. This is one part of a sample in which hits are shown more often than they occur.
SMILES,IDE exosite inh
COc1ccc2c3c([nH]c2c1)[C@@H](CO)NCC31CCN(C(=O)c2ccccc2)CC1,-1.8
OC[C@@H]1[C@@H](c2ccc(C#Cc3cccnc3)cc2)[C@@H]2CN(Cc3ccccc3F)CCCCN12,-0.035
N#C[C@@H]1[C@H](c2ccccc2-c2ccccc2F)[C@H](CO)N1C(=O)c1cccc(F)c1,0.18
CC(C)C#Cc1ccc([C@@H]2[C@H](C#N)N(C(=O)CN(C)C)[C@H]2CO)cc1,1.7
N#C[C@@H]1[C@@H](c2ccccc2-c2ccccc2)[C@H](CO)N1C(=O)Cc1ccccc1,1.4
CCCNC(=O)N1[C@H](C#N)[C@@H](c2ccccc2-c2ccccc2F)[C@@H]1CO,-0.68
N#C[C@@H]1[C@@H](c2ccccc2-c2ccccc2F)[C@@H](CO)N1C(=O)c1ccccn1,2
COc1ccc2c3c(n(C)c2c1)[C@H](CO)N(C(=O)Nc1ccc(F)cc1)CC31CN(S(=O)(=O)c2cn(C)cn2)C1,0.38
COc1ccc(CN(C)C[C@H]2OCCCC[C@H](C)Oc3ccc(NC(=O)C4CCCCC4)cc3C(=O)N([C@@H](C)CO)C[C@H]2C)cc1,0.67
O=S(=O)(Cc1ccccc1)N1CCCCN2[C@@H](CO)[C@@H](c3ccc(C#Cc4ccccc4)cc3)[C@@H]2C1,3.3
O=C(C1CCC1)N1CC(=O)N2[C@H](CO)[C@@H](c3ccc(C#Cc4cccc(F)c4)cc3)[C@@H]2C1,-4.4*
CO[C@@H]1CN(C)C(=O)c2ccc(NC(=O)c3ccccc3F)cc2OC[C@H](C)N(C)C[C@@H]1C,0.62
O=C(Nc1cccc(F)c1)N1C[C@@H]2N[C@H](C1)C2c1ccc(-c2cccnc2)cc1 (stereo not given in full),1.4
CO[C@@H]1CN(C)C(=O)c2cc(NC(=O)c3cnccn3)ccc2OC[C@H](C)NC[C@@H]1C,-0.39
Cc1ccc(-c2ccc([C@H]3[C@@H](CO)N4CCCCN(C(=O)c5ccncc5)C[C@@H]34)cc2)cc1,0.15
O=S(=O)(c1cccs1)N1CCCCN2[C@@H](CO)[C@@H](c3ccc(-c4ccccc4)cc3)[C@@H]2C1,2.2
CN1CCCCN2[C@@H](CO)[C@H](c3ccc(-c4cccnc4)cc3)[C@@H]2C1,-1.9
C/C=C/c1ccc([C@@H]2[C@@H](CN(CC)C(C)=O)N(S(C)(=O)=O)[C@H]2CO)cc1,0.33
N#Cc1cccc(-c2ccc3c(c2)[C@@H]2[C@@H](CCN2C(=O)c2ccccc2F)[C@@H](CO)N3)c1,0.04
COc1ccccc1-c1ccccc1[C@H]1[C@@H](C#N)N(C(=O)C2CCC2)[C@H]1CO,0.26
CNC[C@H]1Oc2cc(C3=CCCC3)ccc2S(=O)(=O)N([C@H](C)CO)C[C@@H]1C,-0.53
COc1cccc(-c2ccc([C@@H]3[C@@H](CO)N4C(=O)CN(C(=O)C5CCC5)C[C@@H]34)cc2)c1,-12*
CN(C)CC#Cc1ccc([C@@H]2[C@@H](CO)N3C(=O)CN(C(=O)c4ccccc4)C[C@@H]23)cc1,4.2
O=C(c1cnccn1)N1CC(=O)N2[C@@H](CO)[C@H](c3ccc(-c4ccccc4)cc3)[C@@H]2C1,-3.8*
COc1ccc(C[C@@H]2CCn3nncc3COC[C@@H](CC(C)C)NC2=O)cc1,-1.2
SMILES,IDE exosite inh
C[C@@H]1CN([C@H](C)CO)C(=O)c2cc(-c3ccc(C#N)cc3)cnc2O[C@@H]1CN(C)Cc1cccnc1,-0.017
O=S(=O)(c1cccs1)N1CCCCN2[C@H](CO)[C@H](c3ccc(/C=C/c4ccccc4)cc3)[C@@H]2C1,-0.12
COc1ccc(-c2ccc([C@@H]3[C@@H](CO)N4C(=O)CN(C(=O)C5CCC5)C[C@H]34)cc2)cc1,-0.21
CCCC(=O)Nc1ccc2c(c1)OC[C@H](C)NC[C@H](C)[C@@H](OC)CN(C)C2=O,-0.044
COc1cccc(-c2ccc([C@@H]3[C@H](CO)N4CCCCN(S(=O)(=O)c5cn(C)cn5)C[C@@H]34)cc2)c1,-11*
CC(C)NC(=O)N1CCCCN2[C@H](C1)[C@H](c1ccc(C#Cc3ccccc3)cc1)[C@@H]2CO,-13*
COc1ccc(NC(=O)N2CC(=O)N3[C@H](CO)[C@H](c4ccc(C#CCC5CCCC5)cc4)[C@H]3C2)cc1,0.61
O=C(c1ccc(F)cc1)N1CC(=O)N2[C@@H](CO)[C@H](c3ccc(/C=C/c4ccccc4)cc3)[C@@H]2C1,-5.3*
C[C@@H]1CCCCO[C@H](CN(C)C(=O)CCC(F)(F)F)[C@@H](C)CN([C@@H](C)CO)C(=O)c2cc(NC(=O)C3CCCCC3)ccc2O1,0.52
COCC(=O)N1CCCCN2[C@H](C1)[C@@H](c1ccc(C#Cc3ccccc3)cc1)[C@@H]2CO,-5.9*
CCS(=O)(=O)Nc1ccc2c(c1)C(=O)N(C)[C@H]1CC[C@H](CC(=O)NCCCN3CCOCC3)O[C@@H]1CO2,0.45
COc1cccc(C#Cc2ccc([C@@H]3[C@@H](CO)N4C(=O)CN(C(=O)Cc5ccccc5)C[C@H]34)cc2)c1,2.2
O=C(C1CCCCC1)N1CC(=O)N2[C@H](CO)[C@H](c3ccc(C#Cc4cccc(F)c4)cc3)[C@H]2C1,-2.9
O=C(c1cccc(F)c1)N1CCCCN2[C@H](C1)[C@@H](c1ccc(-c3cccnc3)cc1)[C@@H]2CO,0.89
O=C(C1CC1)N1CC(=O)N2[C@H](CO)[C@@H](c3ccc(C#CC4CCCC4)cc3)[C@H]2C1,2.1
COCC(=O)N1CCCCN2[C@H](CO)[C@@H](c3ccc(C#Cc4ccccc4)cc3)[C@H]2C1,-7.1*
CN(C)C(=O)c1cccc(-c2ccc([C@@H]3[C@H](C#N)N(C(=O)C4CC4)[C@H]3CO)cc2)c1,3.5
C[C@@H]1CN([C@@H](C)CO)C(=O)c2cc(C#Cc3ccccc3)cnc2O[C@@H]1CN(C)C(=O)c1ccccc1,-4*
COc1cccc(C#Cc2ccc([C@H]3[C@@H](C#N)N(C(=O)C4CCC4)[C@@H]3CO)cc2)c1,-0.036
O=C(CCN1CCCCC1)NCC[C@H]1CC[C@H](NS(=O)(=O)c2cccc(Cl)c2)[C@@H](CO)O1,1
CN(C)C(=O)c1ccc(-c2ccc([C@@H]3[C@H](CO)N4CCCCN(Cc5ccncc5)C[C@@H]34)cc2)cc1,1.4
CCCNC(=O)N1CC2(C1)CN(C(=O)c1ccccc1)[C@@H](CO)c1[nH]c3cc(OC)ccc3c12,-0.84
O=C(c1ccc(F)cc1)N1CC(=O)N2[C@@H](CO)[C@@H](c3ccc(-c4ccccc4F)cc3)[C@@H]2C1,-0.78
CCC(=O)N1CC(=O)N2[C@H](CO)[C@@H](c3ccc(C#Cc4cccc(F)c4)cc3)[C@H]2C1,2.6
CN(C)C(=O)c1cccc(-c2ccccc2[C@H]2[C@@H](C#N)N(C(=O)C3CC3)[C@@H]2CO)c1,-0.92
SMILES,IDE exosite inh
COc1cccc(S(=O)(=O)Nc2ccc3c(c2)C(=O)N(C)[C@H]2CC[C@H](CC(=O)NCC4CCCCC4)O[C@@H]2CO3)c1,-0.74
CNC[C@@H]1Oc2ccc(NS(=O)(=O)c3ccc(OC)cc3)cc2C(=O)N([C@@H](C)CO)C[C@@H]1C,0.8
CCCC#Cc1ccc([C@H]2[C@@H](CO)N3C(=O)CN(C(=O)c4ccccc4)C[C@@H]23)cc1,0.93
COc1cccc(-c2ccc(C3[C@@H]4CN(C(=O)c5cnccn5)C[C@H]3N4)cc2)c1 (stereo not given in full),-8.7*!
COc1cccc(C#Cc2ccc([C@H]3[C@H]4CN(C(=O)C5CC5)CC(=O)N4[C@H]3CO)cc2)c1,-7.3*
N#C[C@@H]1[C@H](c2ccccc2-c2cccc(F)c2)[C@H](CO)N1C(=O)C1CCC1,2.9
CCN1CC(=O)N2[C@H](CO)[C@@H](c3ccc(-c4cccnc4)cc3)[C@H]2C1,0.2
